# PTAP-TSG101 blk: inhibitors of HIV-1 PTAP binding to human TSG101, validation; Q99816; Fluorescence polarization, FITC-PTAP peptide/Tsg101, 20 min; Potency, µM (titrated, usually from 115 µM), actives largely listed as inhibitors; 44,000 tested, under 10 active; note: potency is the fitted concentration of half-maximal effect; 0% is about no effect
#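 Compounds pinned into 10 uM Tsg101 binding domain, then 50 nM FITC-PTAP peptide added in pH 7.5 HEPES buffer; FP read after 20 min, room temperature. Total S+P intensity flags fluorescent compounds; active cut-off <25 µM, efficacy <60%.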
# HTT-AS act: activators of huntingtin-antisense promoter activity; Potency, µM (titrated, usually from 57.5 µM), for inactives: top-dose activity change, positive = activation, hits mostly activators; AID 1508624; HEK293 HTT-AS promoter firefly luciferase reporter, 24 h; response scale: percent change from vehicle, -100% = no light; 48,000 tested, 0.24% active; note: potency is the fitted concentration of half-maximal effect; nearly all actives have a fitted effect of over 55% in size
#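 Firefly luciferase signal from promoter-reporter HEK293 cells was scaled between vehicle (0%) and zero RLU (-100%). Compounds were tested at final concentrations of up to 57.5 uM over 24 h at 37 degrees C. PTC124 at 50 uM final served as control inhibitor.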
# DRV1 agonist: agonists of human resolvin D1 receptor DRV1 (GPR32) | CHO-K1 GPR32 beta-arrestin PathHunter luminescence, 90 min; zero percent set by DMSO-only wells | 48,000 tested, 2.5% active | activation, % at 76.9 µM;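 active = activation of at least 60% and not above a set upper limit, about 1 call in 100 departs from these limits; inconclusive = activation of 40% to 60%, or above that upper limit; inactive = activation under 40%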; note: 0% is about no effect
#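 Engineered CHO-K1 line co-expressing GPR32-ProLink and EA-beta-arrestin. Compound treatment lasted 90 min at 37 °C. Luminescence was recorded after 1 h with substrate at ambient temperature, relative to DMSO basal wells.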
# HTT prom inh: inhibits huntingtin promoter activity; HEK293 HTT promoter firefly luciferase reporter, 24 h; Potency, µM (doses to about 57.5 µM), without a hit: top-dose activity change, negative = inhibition, hits mostly inhibitors; 48,000 tested, 0.93% active; note: potency is the fitted concentration of half-maximal effect; nearly all actives have a fitted effect of over 50% in size
#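 Luminescence was read after Dual-Glo reagent and a 10 min room-temperature incubation. Values were normalized to vehicle (0% activity) and zero RLU (-100% activity). Reporter HEK293 cells had been exposed to compounds (up to 57.5 uM final) for 24 h.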
# GALK inhibitor: inhibits human galactokinase. 44,000 tested, under 10 active. AID 1347072. recombinant GALK, Kinase-Glo ATP luminescence, 1 h. Potency, µM (top dose mostly 57.5 µM), without a hit: at the top dose activity, negative = inhibition, most hits filed as inhibitors. P51570;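 note: plate controls were full GALK reaction for no effect and reaction lacking GALK for full effect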
#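 Compounds were pinned into ATP buffer, then GALK-galactose mix was added (final 5 nM enzyme, 35 uM ATP, 100 uM galactose, pH 8.0). After 1 h at room temperature, Kinase-Glo Plus was added and luminescence read.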
# B2AR arrestin ag: beta-arrestin recruitment by human beta2-adrenergic receptor ligands | P07550 | HTLA Tango cells, beta-arrestin recruitment, luciferase luminescence, 18 h | Potency, µM (highest dose often 46.1 µM), actives largely listed as activators | 44,000 tested, under 10 active | AID 1347077;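 note: potency is the fitted concentration of half-maximal effect; 0% = DMSO and full agonism = EC100 isoproterenol or metaproterenol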
# Target sequence (P07550 whole entry, looked up): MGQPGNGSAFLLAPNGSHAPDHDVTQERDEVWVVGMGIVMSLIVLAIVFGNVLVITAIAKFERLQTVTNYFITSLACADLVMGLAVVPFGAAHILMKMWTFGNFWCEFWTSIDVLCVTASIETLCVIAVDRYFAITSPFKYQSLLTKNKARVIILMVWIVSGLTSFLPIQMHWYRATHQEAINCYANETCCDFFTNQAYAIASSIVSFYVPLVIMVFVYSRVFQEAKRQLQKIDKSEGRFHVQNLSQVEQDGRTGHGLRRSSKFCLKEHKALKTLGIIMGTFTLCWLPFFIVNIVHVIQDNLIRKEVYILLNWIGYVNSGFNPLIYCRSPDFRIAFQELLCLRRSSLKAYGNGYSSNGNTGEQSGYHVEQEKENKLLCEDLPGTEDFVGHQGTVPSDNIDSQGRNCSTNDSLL
#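 First, Tango cells carrying beta2-AR and beta-arrestin fusions received compound up to 46 microM. After 18 hr at 37 degrees C, luciferase substrate was added for 15 minutes, then luminescence gave %Activity for curve fitting.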
# Starred values were filed as active, the others as inactive; i = inactive; ? = inconclusive; · = not tested or not shown; [ ] = remark or other dose. Most compounds without a hit are left out; they make up all but 3.7% or so of the library. Unless noted, calls come from the whole dose curve; as a rule, active = well fitted curve in the direction sought with a large enough effect; inconclusive = small, poorly fitted or top-dose-only effect, or another doubt; inactive = no such curve, though single readings can be large; an effect the other way counts as inactive or inconclusive.
SMILES,PTAP-TSG101 blk,HTT-AS act,DRV1 agonist,HTT prom inh,GALK inhibitor,B2AR arrestin ag
CC(=O)N1c2ccccc2CC1C(=O)N1CCN(c2cccc(C)c2C)CC1 (stereo not drawn),i,-16%,116*,-21%,-6%,i
CCCCCCC[N+](CC)(CC)CCCCc1ccc(Cl)cc1,·,-42%,87*,?,·,·
COc1ccc(-c2ccc3c(N)c(C(=O)Nc4cc(F)ccc4C)sc3n2)cc1,i,-28%,-4,-21%,2%,i
CCCCCNC(=O)c1cc2c(=O)n3ccccc3nc2n1C,i,2µM*,-9,71%,1%,i
Nc1c(C(=O)Nc2ccc(Br)cc2)sc2nc(-c3ccncc3)ccc12,i,6%,-20,-3%,4%,i
COC(=O)c1ccc(C2Nc3c(C)cc(C)cc3C3C=CCC32)cc1 (stereo not drawn),i,-10%,79*,-6%,4%,i
Cc1cc(CN2CCN(c3c(Br)cnc4nc(-c5ccc(N6CCN(C)CC6)cc5)[nH]c34)CC2)no1,·,-19%,·,-3%,·,·
COc1cc(NS(=O)(=O)c2ccc(-c3cc(C)no3)cc2)cc(OC)c1,i,-87%,9,1.8µM*,0%,i
Cc1ccc(C2C=C(c3ccccc3)Nc3nc(NS(=O)(=O)c4ccccc4)nn32)cc1 (stereo not drawn),?,-10%,?,-6%,3%,i
CC(C)C(=O)Nc1cccc(C2CN3CCSC3=N2)c1 (stereo not drawn),·,-9%,-1,-3%,·,·
O=C(O)Cn1nnc(-c2cc(N3CCC(Oc4cc(F)ccc4Br)CC3)no2)n1,·,-34%,·,?,·,·
O=C(C=Cc1c(C(=O)O)[nH]c2cc(Cl)cc(Cl)c12)Nc1ccccc1,·,-15%,·,3%,·,·
Cc1ccc2oc(-c3cc(NC(=O)Cc4ccccc4)ccc3Cl)nc2c1,i,·,64*,·,-2%,i
Nc1ccc(C(=O)Nc2cccc(-c3nc(N4CCOCC4)c4oc5ncccc5c4n3)c2)cn1,·,-28%,·,?,·,·
CN[C@@H]1CN(c2ccc3c(=O)c(C(=O)O)cn(-c4nccs4)c3n2)C[C@@H]1OC,·,-34%[25.1 µM],·,?,·,·
CCS(=O)(=O)N1CCc2cc(C(=O)Nc3ccc(Br)cc3F)ccc21,i,-17%,74*,?,0%,i
O=C1OC(C(=O)Nc2ccc(Cl)c(C(F)(F)F)c2)Cc2ccccc21 (stereo not drawn),i,·,80*,·,0%,i
Cc1ccc(N(C)S(=O)(=O)c2ccc3[nH]c4c(c3c2)CCCC4)cc1,i,-20%,109*,-11%,2%,i
COc1ccc(OC)c(-c2cc(C(=O)Nc3cnn(Cc4ccc(Cl)cc4Cl)c3)no2)c1,i,·,91*,·,5%,i
Cc1cc(C)cc(-n2nnc(-c3nsc(NC(=O)c4ccccc4Cl)n3)c2C)c1,i,-22%,?,-13%,1%,i
COc1cc(NS(=O)(=O)c2ccc3[nH]c4c(c3c2)CCCCCC4)cc(OC)c1,i,-28%,102*,?,-1%,i
CCC(C)Nc1ncnc2c1cnn2-c1ccc(F)cc1 (stereo not drawn),i,?,65*,39%,2%,i
Cc1ccccc1OCC(=O)Nc1ccccc1C(=O)OCc1cc(=O)n2ccsc2n1,i,-13%,1,8%,-1%,i
Cc1ccc(CS(=O)(=O)c2ncc(Cl)c(C(=O)Nc3nc4ccc(F)cc4s3)n2)cc1,i,-86%,80*,?,7%,i
CCN(c1cc(C)cc(C)c1)S(=O)(=O)c1nnc(NC(=O)c2cccs2)s1,i,-21%,34,-8%,0%,i
SMILES,PTAP-TSG101 blk,HTT-AS act,DRV1 agonist,HTT prom inh,GALK inhibitor,B2AR arrestin ag
COc1ccc(-c2nc(C)c(CCNC(=O)Cc3ccc(F)cc3)s2)cc1OC,i,-7%,11,-17%,-7%,i
COC(=O)c1c(C)oc2ccc(N(C(=O)c3ccncc3)S(=O)(=O)c3cc(C)c(C)cc3C)cc12,i,-60%,-1,13µM*,-1%,i
CN(C)c1ccc(Nc2ncnc3sc4c(c23)CCCC4)cc1,i,-79%,4,11µM*,4%,i
CC1(COc2ccc3c(c2)ncn3-c2ccc3cccc(N4CCC(N)CC4)c3n2)COC1,·,-51%,·,?,·,·
CCOc1cc(CNC(=O)Cn2c(-c3cccs3)cc3cc(F)ccc32)ccc1OC,i,-29%,-8,?,0%,i
Cc1cc(NC(=O)c2cc(-c3cccc(Cl)c3)on2)nn1Cc1ccc(Cl)cc1,i,-41%,3,1.6µM*,3%,i
O=C(CCN1CCN(CCO)CC1)N1c2ccccc2Sc2ccc(C(F)(F)F)cc21,·,-8%,-6,2%,·,·
CN(C1CCc2c(c3ccccc3n2CC(=O)O)C1)S(=O)(=O)c1ccc(F)cc1 (stereo not drawn),·,-3%,·,5%,·,·
Cc1cc(Nc2ccc(C(C)C)cc2)nc(-n2nc(C)cc2C)n1,i,-18%,-5,?,0%,i
O=C(Nc1c(Cl)cncc1Cl)c1ccc(OC(F)F)c(OCC2CC2)c1,·,-16%,·,4%,·,·
CCCCn1c(=O)n(Cc2ccccc2F)c(=O)c2[nH]c(Cc3ccc(NC(C)=O)cc3)nc21,·,-26%,·,?,·,·
c1ccc(-c2cc3ncc4c(n3n2)-c2ccccc2OC4)cc1,i,1.6µM*,-6,67%,7%,i
COc1ccccc1C(=O)Nc1nc2n(n1)C(c1ccc(F)cc1)C=C(c1ccc(Cl)cc1)N2 (stereo not drawn),i,-38%,11,?,3%,i
CCCCc1ccc(NS(=O)(=O)c2ccc(C)c(C(=O)N3CCN(c4cccc(C)c4C)CC3)c2)cc1,·,-20%,·,-6%,·,·
CC1(C)CCC[C@@]2(C)[C@@H]1CC[C@@]1(C)OC(=O)C[C@H]21,·,-6%,·,-10%,·,·
Cc1cc(F)ccc1NC(=O)c1sc2nc(-c3cccs3)ccc2c1N,i,-12%,67*,-11%,-1%,i
COc1cccc(NS(=O)(=O)c2ccc3c(c2)n(C)c(=O)n3C)c1,i,-33%,86*,-32%,8%,i
Cc1cc(C(=O)C(=O)Nc2nnc(C(C)C)s2)c(C)n1-c1ccccc1,i,-86%,30,6.3µM*,2%,i
Oc1c(C(c2ccc(Cl)cc2Cl)N2CCOCC2)sc2nc(-c3ccco3)nn12 (stereo not drawn),i,-20%,90*,-10%,-2%,i

# Compound activity from PubChem.
